Data taken from PubChem BioAssay (Tox21).
Results filed as inconclusive are left out. A number with no mark means an inactive call. Calls of active or inactive are those of the source. Calls come from the whole dose curve.

Assay: qHTS assay for small molecule agonists of the p53 signaling pathway - cell viability (AID 651633); note: nearly all actives have a fitted effect of over 30% in size;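 for activity change, negative = cytotoxicity: p53RE-bla HCT reporter cells with a stable beta-lactamase p53 reporter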
Conditions: p53RE-bla HCT-116 viability, ATP luminescence, 16 h; series mostly up to 83.3 µM; activity change, negative = cytotoxicity: at the top concentration
Excerpt: National Center for Advancing Translational Sciences [NCATS]
NIH Chemical Genomics Center [NCGC]
U.S. Environmental Protection Agency [EPA]
National Institutes of Environmental Health Sciences [NIEHS]
National Toxicology Program [NTP]
U.S. Food and Drug Administration [FDA]
p53, a tumor suppressor protein, is activated following cellular insult, including DNA damage and other cellular stresses. The activation of p53 regulates cell fate by inducing DNA repair, cell cycle arrest, apoptosis, or cellular senescence. The activation of p53, therefore, is a good indicator of DNA damage and other cellular stresses. […] The activation of the reporter gene under culture conditions can be detected by fluorescence intensity. This cell line was used to screen the Tox21 compound library in a 1536-well plate format and to identify agonists that activate the p53 signaling pathway.
Tox21 Assay Protocol Summary:
The p53RE-bla cells were dispensed at 4,000 cells/5 ul/well in 1536-well black wall/clear bottom plates using a Multidrop dispenser. After the assay plates were incubated at a 37 C/5% CO2 incubator for 5 hours, 23 nL of compounds dissolved in DMSO, positive controls or DMSO only was transferred to the assay plate by a pin tool. The plates were incubated at 37 C for 16 hours. After 1 uL of LiveBLAzerTM B/G FRET substrate was added using a Flying Reagent Dispenser, the plates were incubated at room temperature for 2 hours, and fluorescence intensity was measured by an Envision plate reader.
For cell viability readout that measures cytotoxicity, 4 ul/well of CellTiter-Glo reagent was added into the assay plates using a Flying Reagent Dispenser. After 30 min incubation at room temperature, the luminescence intensity in the plates was measured using a ViewLux plate reader.
% is set by controls: 0 for no effect and ±100 for the full control effect; potency is the fitted concentration of half-maximal effect.

Compound	activity change, negative = cytotoxicity	Potency
CNC(C)[C@@H]1CC[C@@H](N)[C@@H](O[C@H]2[C@H](O)[C@@H](O[C@H]3OC[C@](C)(O)[C@H](NC)[C@H]3O)[C@H](N)C[C@@H]2N)O1 (stereo partly specified)	18.6% [at 39.1 µM]	
CCC(=O)O[C@](Cc1ccccc1)(c1ccccc1)[C@H](C)CN(C)C	13.8%	
COc1cc(C[C@H](C)N)c(OC)cc1Br	-6.94% [at 95.3 µM]	
CN1C2CCC1CC(OC(c1ccccc1)c1ccc(Cl)cc1)C2 (stereo unspecified)		29.8 µM (active)
CN1CCN=C(c2ccccc2)c2cc(Cl)ccc21	15.6%	
CC[C@@H](O)C(C[C@@H](C)N(C)C)(c1ccccc1)c1ccccc1	-13.9% [at 95.3 µM]	
CCC(=O)O[C@H]1[C@@H](N2CCCCC2)C[C@H]2[C@@H]3CC[C@H]4C[C@H](OC(C)=O)[C@@H](N5CCCCC5)C[C@]4(C)[C@H]3CC[C@@]21C	-11%	
CC(=O)O[C@H]1C[C@H](O[C@H]2[C@@H](O)C[C@H](O[C@H]3[C@@H](O)C[C@H](OC4CC[C@@]5(C)C(CC[C@@H]6[C@@H]5CC[C@]5(C)[C@@H](C7=CC(=O)OC7)[C@@H](O)C[C@]65O)C4)O[C@@H]3C)O[C@@H]2C)O[C@H](C)[C@H]1O[C@@H]1O[C@H](CO)[C@@H](O)[C@H](O)[C@H]1O (stereo partly specified)		0.376 µM (active)
Clc1ccc([C@@H]2C[C@H]3CC[C@@H]2N3)cn1	-9.8%	
Cc1ccc2c(c1)[C@]13CCCC[C@@H]1[C@H](C2)N(C)CC3	5.78%	
C#C[C@]1(OC(=O)CCCCCC)CC[C@H]2[C@@H]3CCC4=CC(=O)CC[C@@H]4[C@H]3CC[C@@]21C		29.8 µM (active)
